# Screening results (PubChem BioAssay)
# FadD28 binding: inhibitors of FadD28 bisubstrate probe binding, primary screen, biochemical, fluorescence polarization, single point; Mycobacterium tuberculosis FadD28 fatty-acid-AMP ligase; inhibition, % at 12.5 µM; 360,000 tested, 0.22% active; AID 588549, 2011; in the data active = inhibition above about 8.5%, passing the limit was not always enough
# GDH-TPI counter: GDH-TPI coupling enzyme inhibitors, primary screen, artefact control for M. tuberculosis FBA inhibitor project, biochemical, absorbance, full deck | inhibition, % at 4.8 µM | AID 588335, 2011 | GDH-TPI coupled enzyme counterscreen, NADH absorbance | 360,000 tested, 1.2% active; in the data active = inhibition above about 30%;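 also: 0% = DMSO wells and 100% = wells lacking the enzyme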
# Mtb UGM inh: M. tuberculosis UGM enzyme inhibitors, primary screen, biochemical, fluorescence polarization, single point; purified UGM, fluorescence polarization probe displacement; inhibition, % at 10 µM; 320,000 tested, 0.06% active; in the data active = inhibition above about 10%, passing the limit was not always enough
# Target sequence (P9WIQ1 whole entry, looked up): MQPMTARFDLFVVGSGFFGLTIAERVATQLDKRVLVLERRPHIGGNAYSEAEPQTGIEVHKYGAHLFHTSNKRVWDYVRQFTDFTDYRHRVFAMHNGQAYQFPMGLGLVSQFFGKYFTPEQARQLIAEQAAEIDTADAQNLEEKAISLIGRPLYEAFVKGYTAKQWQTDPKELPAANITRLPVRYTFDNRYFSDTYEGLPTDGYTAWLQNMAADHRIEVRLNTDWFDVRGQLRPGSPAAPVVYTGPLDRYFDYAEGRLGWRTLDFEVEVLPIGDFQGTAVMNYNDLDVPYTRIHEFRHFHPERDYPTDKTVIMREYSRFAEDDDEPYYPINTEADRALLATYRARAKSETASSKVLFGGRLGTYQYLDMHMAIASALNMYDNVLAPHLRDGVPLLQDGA
# Mtb bLac sens: beta-lactam sensitization of Mtb H37Rv, H37Rv | M. tuberculosis H37Rv growth with meropenem, percent inhibition | AID 434955, 2010 | inhibition, % at 25 µM | 330,000 tested, 0.27% active; call rule not given here;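 also: growth measured after seven days incubation then overnight dye step; 0% = bacteria only wells and 100% = bacteria with antibiotic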
# FBA Mtb inh: Mtb FBA enzyme inhibitors, primary screen, biochemical, fluorescence, strain H37Rv; Fructose-bisphosphate aldolase (Mycobacterium tuberculosis (strain ATCC 25618 / H37Rv)), …; purified M. tuberculosis FBA, fluorescence read-out; inhibition, % at 1 µM; 360,000 tested, 2.3% active; in the data active = inhibition above about 27%;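 also: 0% = vehicle and 100% = reference inhibitor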
# Rv3671c protease: Rv3671c serine protease inhibitors, primary screen, biochemical, fluorescence polarization, M. tuberculosis H37Rv; P9WHR9; inhibition, % at 5.96 µM; 320,000 tested, 0.048% active; AID 2606, 2010; in the data active = inhibition above about 38%;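 also: extracellular domain of Rv3671c used as enzyme; 0% = enzyme with DMSO and 100% = no enzyme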
# An asterisk follows results filed as active; x = no result given; + = active, no number. Hits are enriched below; roughly 3.7% of the tested compounds scored in any of these assays.
SMILES,FadD28 binding,GDH-TPI counter,Mtb UGM inh,Mtb bLac sens,FBA Mtb inh,Rv3671c protease
CC(NC(=O)c1ccccc1Cl)C(=O)OCc1cn2cc(Cl)ccc2n1 (stereo not drawn),-2.3,-4.4,-1.2,5.2,-0.1,1.4
Nc1nnc(/C=C/c2cccc([N+](=O)[O-])c2)s1,-2.4,44.3*,-2.9,-1.6,0.4,-0.4
CCCCNc1c(-c2cccc(-c3cc(C(C)=O)cs3)c2)nc2cc(C)ccn12,-1.6,32.8*,0.1,18.7,2.6,6.2
COc1cc2nc(CN3CCN(S(=O)(=O)c4cc(C)ccc4C)CC3)[nH]c(=O)c2cc1OC,1.1,3.0,-1.5,0.9,3.4,6.3
CCc1ccc(-c2cnc3nc[nH]c(=O)c3n2)cc1,-2.2,6.1,1.1,22.0,135.0*,-3.3
O=C(NCc1ccccc1Cl)c1ccc(S(=O)(=O)NCc2ccco2)cc1,-3.2,-5.6,x,x,-1.2,x
CCOc1cc(C2Nc3ccccc3NC3=C2C(=O)CC(C)(C)C3)ccc1OC(C)=O (stereo not drawn),-0.4,43.4*,-1.8,2.5,-0.3,-9.1
CC(C)(C)N(Cc1ccccc1)C(=O)CN1C(=O)c2ccccc2S1(=O)=O,-3.8,-2.2,0.2,2.1,-0.1,6.1
O=C(N/N=C/c1ccc(O)cc1O)C(=O)N/N=C/c1ccc(O)cc1O,-0.4,41.3*,2.0,2.7,-2.5,-0.9
COc1cc(OC)c2ccc(=O)oc2c1,-3.0,12.8,x,-11.0,+,-5.6
O=C(N/N=C/c1cc2ccccc2nc1Cl)c1ccncc1,-6.0,11.7,1.8,98.3,-1.8,5.8
Cc1cc(OCC(=O)NCC2CCC(C(=O)O)CC2)c2c3c(c(=O)oc2c1)CCC3 (stereo not drawn),-1.5,14.7,0.4,-5.4,20.0,0.4
Nc1c(C(=O)c2ccccc2)oc2ccc(Br)cc12,-2.8,8.5,2.5,-20.1,4.2,-7.6
COc1ccc(/C=N/N=C2\SCC(=O)N2c2c(C)n(C)n(-c3ccccc3)c2=O)cc1OC,-4.5,40.6*,0.0,-0.5,-2.1,-0.1
COCCN(CC(=O)Nc1cccc(C)c1C)C(=O)C1CCN(S(=O)(=O)c2ccccc2)CC1,-1.1,2.5,x,x,2.2,x
Cc1ccccc1C(=O)N/C(=C/c1ccc(-c2cccnc2Cl)o1)C(=O)NCCCN1CCN(C)CC1,-0.9,38.9*,2.3,-7.4,3.8,0.3
O=C(NN1C(=O)/C(=C/C=C/c2ccco2)SC1=S)c1ccncc1,30.4*,8.6,2.9,96.2,-13.8,11.9
COc1ccc(CNC(=O)CSc2nc3ccccc3n2C(C)=O)cc1,-2.7,-14.3,-0.8,3.1,0.4,0.8
COc1ccc(C(=O)Cn2c(C(=O)/C=C/c3ccccc3)nc3ccccc32)cc1,-1.7,32.2*,0.0,-4.9,-3.2,-3.5
Cc1c(N=C2SCC(=O)N2c2c(C)n(C)n(-c3ccccc3)c2=O)c(=O)n(-c2ccccc2)n1C,0.5,-1.9,0.6,1.3,2.0,6.5
COc1ccc(C(=O)c2ccc(N(C)C)cc2)c(OC)c1,-0.8,30.9*,-1.5,1.8,-0.1,3.1
CCOP(=O)(c1ccccc1)c1nc(-c2ccccc2C)oc1NCc1ccccc1 (stereo not drawn),-1.2,5.4,3.2,-5.7,-3.2,5.9
COCc1cc(=O)[nH]c(Nc2nc3ccc(C)cc3o2)n1,-0.5,34.4*,3.3,96.5,6.7,-10.2
O=C(O)COc1ccc2nsnc2c1Cl,-2.6,6.0,8.8,0.0,42.5*,-0.6
COc1cccc(C2c3cc4c(cc3OC(NNC(N)=O)C2C)OCO4)c1O (stereo not drawn),-0.3,9.5,x,x,3.6,x
Cc1ccc(C)c(S(=O)(=O)Nc2ccc(S(=O)(=O)Nc3ncccn3)cc2)c1,-3.5,1.1,0.4,-3.2,-4.3,1.7
CC(O)(c1cccc(F)c1)c1nc(-c2cncnc2)cs1 (stereo not drawn),-3.7,0.0,x,x,-0.2,x
O=C(Cc1nc2ccccc2s1)c1ccc(O)cc1O,x,x,3.6,-7.9,x,-7.2
Cc1cc(C)cc(N2Cc3ccccc3C2)c1,-2.1,4.8,2.5,4.2,3.4,-0.6
